Rows were chosen to be rich in hits. Some 7.4% of all compounds tested hit in one or more screens of this group.
Rab9 promoter act: qHTS Assay for Rab9 Promoter Activators | Potency, µM (top dose mostly 9.22 µM), inactives show at the highest dose activation, negative = inhibition, hits mostly activators | Huh7 Rab9 promoter-luciferase reporter, luminescence, 24 h | hit rate 2.8% among 320,000 | AID 485297, 2010; further: % of control where 0% means no effect; nearly all actives have a fitted effect of over 60% in size
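Promoter activation is measured as luciferase luminescence in Huh7 cells stably transfected with a Rab9 promoter–luciferase construct, following 24 h compound exposure at 37 °C and 10 min reagent incubation at ambient temperature.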
SMN2 splice enh: qHTS Assay for Enhancers of SMN2 Splice Variant Expression | Potency, µM (titrated, usually from 46.1 µM), without a hit: at the top dose activity change, positive = activation, actives largely listed as activators | HEK293 SMN2-luciferase splicing reporter, luminescence, 30-36 h | AID 1458, 2008 | hit rate 2.8% among 210,000; further: % of control where 0% means no effect; nearly all actives have a fitted effect of over 55% in size
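qHTS luciferase splicing reporter: luminescence rises when SMN2 exon 7 is included in transfected HEK293 cells. Compound exposure lasted 30-36 h at 37C, with 4.5 mM final sodium butyrate as control, followed by a ONE-Glo read.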
NPC1 promoter act: qHTS Assay for NPC1 Promoter Activators; Huh7 NPC1 promoter luciferase reporter, 24 h; Potency, µM (titrated, usually from 9.22 µM), for inactives: at the top dose activation, actives largely listed as activators; hit rate 2.4% among 320,000; further: % of control where 0% means no effect; nearly all actives have a fitted effect of over 60% in size
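Quantitative HTS used a cell-based reporter: Huh7 cells stably bearing the NPC1 promoter upstream of luciferase were treated with compounds for 24 h, and promoter activation was read as luminescence.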
FLuc counter: qHTS profiling assay for firefly luciferase inhibitor/activator using purifed enzyme and Km concentrations of substrates (counterscreen for miR-21 project); Luciferin 4-monooxygenase (Photinus pyralis), P08659; purified FLuc, Km substrates, luminescence inhibition; Potency, µM (doses to about 57.5 µM), for the others: at the highest dose activity change, negative = inhibition, actives largely listed as inhibitors; hit rate 6.9% among 360,000; AID 588342, 2011;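 further: plate controls were vehicle for no effect and reference inhibitor for full effect; nearly all actives have a fitted effect of over 55% in size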
Target sequence (P08659 whole entry, looked up): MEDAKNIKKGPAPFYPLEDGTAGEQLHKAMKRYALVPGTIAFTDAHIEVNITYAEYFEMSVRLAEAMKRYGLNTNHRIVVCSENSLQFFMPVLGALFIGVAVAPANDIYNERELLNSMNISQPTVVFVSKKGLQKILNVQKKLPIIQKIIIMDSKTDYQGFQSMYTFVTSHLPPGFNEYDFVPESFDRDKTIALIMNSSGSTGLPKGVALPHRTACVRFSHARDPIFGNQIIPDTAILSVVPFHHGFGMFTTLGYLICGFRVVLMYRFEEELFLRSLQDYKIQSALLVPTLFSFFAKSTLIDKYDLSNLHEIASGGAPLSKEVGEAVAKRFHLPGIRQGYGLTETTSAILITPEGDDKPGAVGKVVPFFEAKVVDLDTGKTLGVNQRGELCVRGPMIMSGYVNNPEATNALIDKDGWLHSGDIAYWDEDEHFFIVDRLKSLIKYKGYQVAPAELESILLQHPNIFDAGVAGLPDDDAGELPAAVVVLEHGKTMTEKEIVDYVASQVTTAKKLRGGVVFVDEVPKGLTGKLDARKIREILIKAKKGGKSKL
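Purified P. pyralis luciferase, 10 nM final, with Km-level 10 uM D-luciferin and 10 uM ATP in 50 mM Tris acetate pH 7.5, 10 mM Mg acetate, 0.01% Tween-20, 0.05% BSA; 6-point qHTS titration about 60 µM downward; luminescence read.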
ELG1 genotoxic: qHTS screen for small molecules that induce genotoxicity in human embryonic kidney (HEK293T) cells expressing luciferase-tagged ELG1; HEK293T ELG1-luciferase reporter, luminescence, 16 h; Potency, µM (series often up to 46 µM), for the others: top-dose activity change, positive = activation, most hits filed as activators; hit rate 1.3% among 330,000; AID 504466, 2011; further: % of control where 0% means no effect; nearly all actives have a fitted effect of over 60% in size
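Genotoxic stress is detected as increased luminescence from luciferase-tagged ELG1 in HEK293T cells, measured with ONE-Glo after a 16 hr treatment at 37 °C.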
The depositor's hits bear a star; ? = inconclusive; . = no result shown; [ ] = remark or other dose. The call rests on the fitted dose curve; in most records, active means well fitted curve in the direction sought with a large enough effect; inconclusive means small, poorly fitted or top-dose-only effect, or another doubt; inactive means no such curve, though single readings can be large; an effect the other way counts as inactive or inconclusive. Potency means the concentration at half of the fitted maximal effect.

SMILES	Rab9 promoter act	SMN2 splice enh	NPC1 promoter act	FLuc counter	ELG1 genotoxic
COC(=O)c1ccc(N=NN2CCCCCC2)cc1	3.2µM*	13µM*	2.2µM*	6.7µM*	?
Oc1csc(Cc2nc(-c3ccc(-c4ccccc4)cc3)cs2)n1	?	4%	?	?	11%
COc1ccc(-c2cn(CCCOCc3ccccc3)nn2)cc1	0%	.	3%	-2%	0%
COc1ccccc1C(=O)OCc1cc(=O)n2nc(C(C)C)sc2n1	.	.	.	-16%	.
COc1ccc2c(c1OC)C(=O)N1C2SC[C@H]1C(=O)NC1CCCC1 (stereo partly drawn)	3%	.	-2%	0%	-1%
CCC(=O)Nc1cccc(NC(=O)c2ccccc2Cl)c1	-3%	-22%	-3%	-4%	-4%
CCC(=O)N/C(N)=N/c1nc(C)c2cc(OC)ccc2n1	23%	?	-1%	11µM*	10µM*
CC(C)(C)CC(=O)O/N=C(\N)c1ccccn1	0.63µM*	7.1µM*	0.56µM*	4.8µM*	2.6µM*
Cc1ccc(NC(=O)c2cccs2)cc1[N+](=O)[O-]	27%	.	21%	21µM*	-1%
CCC1=C(OC(=O)N(CC)CC)N2C(=O)OC(=NCC3CC3)[C@]2(C)[C@H]2C1=CC[C@H]1C(=O)N(c3ccccc3)C(=O)[C@H]12	.	-1%	.	.	.
Cc1ccc(S(=O)(=O)N(C)CC(=O)Nc2cc(C)ccn2)cc1	1%	.	-2%	?	10µM*
COc1ccccc1Nc1nc2ccc(C)cc2cc1C#N	16%	1%	19%	12µM*	1%
CCOc1cc(C(=O)Nc2ccc(-c3nc4ccccc4s3)cc2Cl)cc(OCC)c1OCC	.	.	.	13µM*	.
S=C(Nc1ccc2c(c1)OCCO2)Nc1ccc2c(c1)OCO2	4µM*	?	?	17µM*	?
COc1cc(CC(=O)OCC(=O)Nc2cc([N+](=O)[O-])ccc2Cl)cc(OC)c1OC	6%	-7%	-1%	-3%	-2%
COc1cccc(CNC(=O)c2cccc(NC(=O)C3=C(C)OCCS3)c2)c1	6%	.	-2%	?	-6%
Cc1cccc(OCC(=O)Nc2ccc(NC(=O)c3ccccc3)cc2)c1	27%	.	10%	3%	1%
CN(CC1CCCCO1)C(=O)c1cc(COc2ccc(F)cc2Cl)on1 (stereo not drawn)	2.8µM*	.	?	?	-2%
O=C(Nc1ccc(F)cc1)c1nsc(Cl)c1Cl	3.2µM*	11µM*	3.5µM*	4.8µM*	?
O=C(/C=C/c1ccco1)NC(=S)Nc1ccccn1	2.8µM*	?	3.2µM*	13µM*	15%
N#C/C(=C/c1ccco1)c1nc2ccccc2s1	3.5µM*	?	18%	1.9µM*	16µM*
NC(=S)N/N=C/c1ccccc1OC(=O)c1cc2ccccc2oc1=O	-19%	.	0%	21µM*	8%
CCOc1ccc(NC(=O)Cn2c(=O)n(CCCC(=O)NCCc3ccc(Cl)cc3)c(=O)c3ccccc32)cc1	.	.	.	-3%	.
Cc1ccc(NC(=O)COc2ccc(Br)cc2C)cc1	29%	-2%	18%	9.5µM*	?
O=S(=O)(Nc1cccc(-c2ccc(N3CCCCC3)nn2)c1)c1ccc(Cl)s1	.	.	.	1.2µM*	.
SMILES	Rab9 promoter act	SMN2 splice enh	NPC1 promoter act	FLuc counter	ELG1 genotoxic
CC(C)NC(=O)c1cc2c(s1)CCCC2	-5%	-17%	-2%	?	10%
O=C(Nc1nc(SCc2ccc(F)cc2)ns1)c1ccco1	20%	18µM*	13%	21µM*	13%
COc1cc(C(=O)Oc2ccccc2/C=N/NC(=O)c2ccc(C)c(Cl)c2)cc(OC)c1OC	-33%	-96%	-23%	-1%	?
Cc1nn(-c2ccccc2)c(C)c1/C=N/NC(=O)c1cc(-c2ccccc2)n[nH]1	-18%	4%	-7%	?	-15%
O=C1C2C3C=CC(C4CC34)C2C(=O)N1/N=C/c1ccc(-c2ccc(F)cc2[N+](=O)[O-])o1 (stereo not drawn)	-2%	0%	6%	13µM*	-2%
Cc1cc(N2CCN(C)CC2)nc2ccc(NC(=O)Nc3cccc(Cl)c3)cc12	.	.	.	13µM*	.
CCCCOC(=O)c1cc2c(cn1)[nH]c1ccccc12	.	18µM*	.	.	.
c1csc(-c2nnc3ccccn23)c1	2%	0.0028µM*	0%	-3%	-1%
CSc1nc(Nc2ccc(C)cc2)c(C#N)c(-c2ccccc2)n1	.	.	.	-8%	.
COc1ccc(-c2nc(C)c(CCNC(=O)c3ccc(F)c(F)c3)s2)cc1	.	.	.	21µM*	.
O=C(OCC(=O)N1CCC(Cc2ccccc2)CC1)c1cc(Cl)ccc1O	-4%	.	-2%	4%	2%
CC(C)(O)C#Cc1ccc(C(=O)N2CCC(C(N)=O)(N3CCCCC3)CC2)o1	-2%	.	-4%	2%	0%
Clc1ccc(-n2nnc(-c3nccs3)n2)cc1Cl	0.89µM*	.	1.6µM*	1.9µM*	5.2µM*
CC(C)c1ccc(NC(=O)COC(=O)C2CC3C=CC2C3)cc1 (stereo not drawn)	.	.	.	.	8%
CC(=O)n1cc(/C=N/NC(=O)c2ccc([N+](=O)[O-])cc2)c2ccccc21	11%	.	6%	6.7µM*	3%
CCOC(=O)c1cccc(NC(=O)c2ccc3nc(Cc4ccccc4)oc3c2)c1	.	.	.	-17%	.
CCOc1cccc(/C=C/c2ccc3cccc(O)c3n2)c1O	?	.	?	5.4µM*	23µM*
CC1CCC(NC(=O)c2cccc(S(=O)(=O)N3CCN(c4ccc(F)cc4)CC3)c2)CC1 (stereo not drawn)	-3%	.	-4%	?	5%
COc1ccc(O)c(-c2cc(-c3cccs3)[nH]n2)c1	?	?	12%	21µM*	7%
